Experimental data taken from ChEMBL document CHEMBL3988442, “University of Dundee, Small-Polar-MMV Screening Library” (2021).
About 13,000 (27%) of roughly 48,000 compounds showed an effect of 50% or more. The list shows a part of the results.

The compounds below were run on Wolbachia pipientis (assay: Anti-Wolbachia Cell-Based Screen). Settings: 5 µM.
Assay type: functional
Design: scale not given: in the data most compounds retested in dose-response had high values

Going from `O=C(O)C(F)(F)F.O=S(=O)(c1cccs1)N1CCCn2cnc(CN3CCCC3)c2C1` to `O=C(c1ccc(CN2CCCC2)cc1)N1CCCC(n2cccn2)C1` (stereo not given), the “Percent Effect” value rises from -2.227% to 0.6704%.

First: Cc1cccc(CN2C[C@@H]3CN(C(=O)c4ccsc4)C[C@@H]3C2=O)n1.O=C(O)C(F)(F)F
Second: Cc1cnn(CC2CCCN2C(=O)c2cc(O)nc3ccccc23)c1 (stereo not given)
The “Percent Effect” value of the first is lower: -3.63% for the first, 145.5% for the second.

First: O=C(c1ncc[nH]1)N1CCC(Cn2cc(-c3cccc(Cl)c3)nn2)CC1
Second: Cc1cnn(CC2CCCN2C(=O)c2cn(C)c3ccccc23)c1 (stereo not given)
The “Percent Effect” value of the first is lower: -5.477% for the first, 141.3% for the second.

Compared with `COc1cccc(-n2cc(-c3ccnc(NC(CO)C(C)C)n3)cn2)c1` (stereo not given), `COc1cccc(-n2cc(-c3ccnc(N[C@H](CO)C(C)C)n3)cn2)c1` is lower in “Percent Effect” value: 8.395% for the first, 4.852% for the second.

First: C[C@@H](CO)Nc1cc(-c2cn[nH]c2)ncn1
Second: CC(C)[C@@H](CO)Nc1cc(-c2cn[nH]c2)ncn1
The “Percent Effect” value of the first is lower: 112.5% for the first, 127.6% for the second.

Going from `COc1cccc(-c2noc(-c3ccc(NCC(C)O)nc3)n2)c1OC` (stereo not given) to `COc1ccc(Cc2noc(-c3ccc(NC(C)CO)nc3)n2)cc1` (stereo not given), the “Percent Effect” value rises from -13.68% to 5.885%.

Compared with `C[C@H](O)CNc1cc(-c2cn[nH]c2)ncn1`, `CC[C@@H](CO)Nc1cc(-c2cn[nH]c2)ncn1` is lower in “Percent Effect” value: 139.4% for the first, 98.52% for the second.

Going from `CCC(CO)NC(=O)c1cc(COc2ccc(OC)cc2Cl)[nH]n1` (stereo not given) to `CC[C@@H](CO)NC(=O)c1cc(COc2ccc(OC)cc2Cl)[nH]n1`, the “Percent Effect” value rises from -12.2% to -9.741%.

Compared with `CC(C)c1nccn1CCCNC(=O)c1ccc(-c2cn[nH]c2)nc1`, `CCc1ccc(CN2CCC(CNC(=O)c3ccc(C)nc3)C2)nc1` (stereo not given) is higher in “Percent Effect” value: -8.447% for the first, 20.32% for the second.

Compared with `CSc1ccc2c(C)cc(N[C@@H](C)CO)nc2c1`, `Cc1cc(C)n(-c2cccc(NC(=O)N3CCC[C@@H]3CO)c2)n1` is lower in “Percent Effect” value: -9.02% for the first, -12.47% for the second.

Going from `Cc1cc(CN2CCN(C(=O)NCCCc3cn[nH]c3C)CC2)on1` to `CCc1cc(C)nc(N2CCN(C(C)c3nc(C)no3)CC2)n1` (stereo not given), the “Percent Effect” value rises from -23.87% to 7.355%.

First: Cc1ccc(-n2nnnc2SCN2CCCCC2=O)cc1C
Second: COc1ccc(C)c2c1N(C(=O)c1cnc(C)s1)CCC2
The “Percent Effect” value of the first is lower: -13.91% for the first, 46.61% for the second.

Going from `Cc1ccc(CNC(=O)CN2C=Nc3ccccc3S2(=O)=O)s1` to `CC(NC(=O)N1CCC[C@H]1CO)c1noc(-c2ccccc2)n1` (stereo not given in full), the “Percent Effect” value rises from 1.242% to 5.475%.

Compared with `NC(=O)C1CCCN(Cc2ccc(C(=O)Nc3cnns3)cc2)C1` (stereo not given), `CCNC(=O)C1CCN(Cc2ccc(C(=O)Nc3cnns3)cc2)C1` (stereo not given) is higher in “Percent Effect” value: 103.7% for the first, 106% for the second.

Compared with `CCNC(=O)C1CCN(Cc2ccc(C(=O)Nc3nnc(C)s3)cc2)C1` (stereo not given), `O=C(Nc1nnc(C2CC2)s1)NC1CCN(Cc2ccccc2)C1` (stereo not given) is lower in “Percent Effect” value: 100.1% for the first, -1.377% for the second.

First: Cn1cnnc1CNC(=O)C1CCCN(Cc2ccccc2)C1 (stereo not given)
Second: CCCN(C(=O)c1cnns1)C1CCCN(Cc2ccccc2)C1 (stereo not given)
The “Percent Effect” value of the first is lower: -10.08% for the first, 20.84% for the second.

Going from `NC(=O)c1ccc(CN2CCCC(N3CCCC3)C2)cc1` (stereo not given) to `COc1ccccc1C(=O)N1CCCC1Cn1cc(C)cn1` (stereo not given), the “Percent Effect” value rises from -7.606% to -4.126%.

Going from `CCC(CC)CS(=O)(=O)NC(=O)C1CCCC1` to `O=C(O)C(F)(F)F.O=C([C@H]1COC[C@H]2CN(C3CCCC3)C[C@H]21)N1CCCO1`, the “Percent Effect” value rises from -11.88% to 3.277%.

First: Cc1cnccc1CN(C)Cc1c[nH]nc1-c1ccc(F)cc1F
Second: CCOCc1nccc(-c2ccc(OCC)c(C(=O)O)c2)n1
The “Percent Effect” value of the first is higher: -6.627% for the first, -8.809% for the second.

Going from `O=C(c1cncc2ccccc12)N1CCC[C@@H]1CO` to `O=C(Nc1ccccc1OC1CCOC1)c1ccon1` (stereo not given), the “Percent Effect” value falls from 106.1% to -7.759%.

Compared with `CCN(CCc1nc2cc(C)ccc2[nH]1)C(=O)[C@@H](N)Cc1c[nH]cn1`, `Cc1noc(C(C)N2CCC(c3nc4ccccc4[nH]3)CC2)n1` (stereo not given) is higher in “Percent Effect” value: -4.555% for the first, -1.749% for the second.

Going from `Cc1noc(C(C)N2CCc3[nH]c4ccc(Cl)cc4c3C2)n1` (stereo not given) to `Cc1nnc(C(C)N2CCc3[nH]c4ccc(Cl)cc4c3C2)o1` (stereo not given), the “Percent Effect” value rises from 55.06% to 96.73%.

Compared with `Cc1cccc(-c2nnc(C(C)N3CCn4c(C)nnc4C3)o2)c1` (stereo not given), `Cc1ccc(-c2nnc(C(C)N3CCn4c(C)nnc4C3)o2)cc1` (stereo not given) is higher in “Percent Effect” value: 3.143% for the first, 7.305% for the second.

First: Cc1nnc(C(C)N2CCc3[nH]c4ccccc4c3C2)o1 (stereo not given)
Second: Cc1nnc2n1CCN(C(C)c1nnc(-c3cccs3)o1)C2 (stereo not given)
The “Percent Effect” value of the first is higher: 119.5% for the first, 4.366% for the second.

First: Cc1nnc(C(C)NCC2(c3ccc(Cl)cc3)CCCC2)o1 (stereo not given)
Second: CN(CCO)C[C@@H]1CN(Cc2ccccc2C#N)C[C@@H]1CO
The “Percent Effect” value of the first is lower: 5.084% for the first, 5.341% for the second.
